# Source: PubChem BioAssay AID2401 (Southern Research Specialized Biocontainment Screening …, 2010)
# Out of some 2,200 compounds screened, about 530 (24%) were called active. The list is a sample of the results. Potency and affinity values are given separately. A number with no mark means an inactive call.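 Rule for the calls: active = inhibition above a set limit at one or more concentrations of the dose series; inactive = inhibition under that limit at every dose.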
# Test: nmpC-GFP reporter counter-screen in S. Typhimurium, dose response, counter-screen for PhoP regulon inhibitor project, Salmonella Typhimurium, GFP fluorescence (AID 2401);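 note: S. typhimurium with Mg-insensitive nmpC-GFP reporter grown at 10 µM Mg2+; drop in reporter fluorescence reflects general culture growth inhibition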
# Conditions: 4 h; series mostly up to 150 µM; inhibition: at the top concentration
row,SMILES,inhibition [%]
1,CCOC(=O)CNS(=O)(=O)c1c(C)noc1C,-21.7
2,CC1=C(C(=O)Nc2cccnc2)C(c2ccccn2)n2nnnc2N1 (stereo unspecified),-1.7
3,Cc1ccc(-n2nnnc2SCC(=O)Nc2ncc(Cc3ccccc3Cl)s2)cc1,-23.2
4,Cc1ccc([N+](=O)[O-])cc1-c1ccc(/C=C(\C#N)c2[nH]nc(N)c2C#N)o1,-2.4
5,CCOC(=O)Cn1nnnc1C(C(C)C)N(Cc1cccs1)Cc1cc2cc(C)ccc2[nH]c1=O (stereo unspecified),-3.99
6,O=C(Nc1cnn(Cc2ccc(F)cc2)c1)c1cnccn1,-15.5
7,Cc1ccc2cc(CN(CCO)Cc3nnnn3Cc3ccc(F)cc3)c(=O)[nH]c2c1,-11.4
8,Cc1cc(/C=N/NC(N)=S)c(C)n1-c1ccc(Cl)c(Cl)c1,-8.78
9,N#C/C=C(/N)c1ccc(Br)cc1,8.99
10,Cc1ccc(/C=C/c2nnc(-c3ccc(C)cc3)o2)cc1,6.49
11,O=C(c1[nH]ncc1-c1ccc(Cl)cc1)C1CO1 (stereo unspecified),-25.8
12,O=C1c2ccccc2C(=O)N1CCCc1nc2ccccc2c(=O)n1Cc1ccco1,-27.4
13,CCn1c(=O)c2c(O)cc(=O)oc2c2ccccc21,-11
14,COc1ccc(S(=O)(=O)n2ccc(-c3ccc(OCCN(C)c4ccccn4)cc3)n2)cc1,-26.2
15,COC(=O)c1ccc(NC(=S)NCCc2cccc(C)c2)cc1,-15.9
16,CCOC(=O)C1=C(c2ccccc2)NC(SC)=C(C#N)C1c1ccco1 (stereo unspecified),-18.8

row,SMILES,inhibition [%]
1,CC1OC(Nc2cccc3ccccc23)C(O)C(O)C1O (stereo unspecified),-28.1
2,Cc1nc2ccccc2n1CC(=O)N/N=C\C=C\c1ccccc1,-17.8
3,Cc1ccc(-c2nc(NCc3cccnc3)c3ccccc3n2)cc1,8.39
4,c1ccc(CNc2ncnc3ccccc23)cc1,37.4
5,COc1ccc(Nc2nc(NCc3ccco3)nc(N/N=C/c3ccccc3Cl)n2)cc1,10.1
6,c1ccc(CN2CCN(c3nc(NCc4ccco4)c4ccccc4n3)CC2)cc1,10.5
7,Oc1ccccc1Nc1nc(NCc2ccco2)c2ccccc2n1,33.4
8,Cc1cccc(C(=O)NC(NCc2ccco2)C(Cl)(Cl)Cl)c1 (stereo unspecified),-36
9,COc1ccc(-c2csc(NCc3ccco3)n2)cc1,16.3
10,Cc1ccc2[nH]c3c(NCc4ccco4)ncnc3c2c1,-14.2
11,C#CC(C)(CC)NC(=O)c1cc(OC)c(OC)c(OC)c1 (stereo unspecified),-28.1
12,COC(=O)c1ccc(C)c(NC(=O)CN(c2cc(OC)ccc2OC)S(C)(=O)=O)c1,-12.7
13,CN(CC(=O)Nc1ccc(C#N)cc1)Cc1ccc(Cl)cc1,-2.33
14,Cc1cccc(C)c1Nc1nnc(SCC(=O)Nc2sccc2C#N)s1,1.76
15,COc1ccc(S(=O)(=O)n2nc(OC(=O)c3cccs3)cc2N)cc1,2.91
